# Source: PubChem (National Center for Advancing Translational Sciences (NCATS))
# TrxR1 substrate: qHTS Assay for Substrates of Mammalian Selenoprotein Thioredoxin Reductase 1 (TrxR1): qHTS | Thioredoxin reductase 1, cytoplasmic (Rattus norvegicus), O89049 | purified TrxR1 substrate turnover, NADPH consumption readout | Potency, µM (titrated, usually from 114 µM) | 390,000 tested, 0.01% active; note: nearly all actives have a fitted effect of over 50% in size
#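 Rat TrxR1, dispensed at 90 nM, was prereduced with 400 uM NADPH (final) for 5 min at ~22 deg C, then incubated with compound 15 min before 400 uM selenite. A first-read NADPH fluorescence drop versus no-compound background flagged substrates.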
# GCN5L2 inh: qHTS Assay for Inhibitors of GCN5L2. Histone acetyltransferase KAT2A (Homo sapiens), Q92830. GCN5L2 HAT assay, ThioGlo1 CoA-SH fluorescence. Potency, µM (titrated, usually from 58.9 µM), hits mostly inhibitors. 390,000 tested, 0.21% active. AID 504327, 2011
#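 qHTS, 1536-well. 20nM enzyme, pH 7.5 HEPES/EDTA/Tween-20 buffer; 15 min compound preinc., RT. Start: 75uM H3(1-25), 70uM AcCoA, 50uM ThioGlo1. Read Ex340/Em540 at t=0 (autofluorescence flag) and t=20 min.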
# VDR inh: Inhibitors of the vitamin D receptor (VDR): qHTS; Vitamin D3 receptor (Homo sapiens), P11473; VDR-SRC2-3 peptide fluorescence polarization, 2 h; Potency, µM, most hits filed as inhibitors; 400,000 tested, 0.93% active; AID 504847, 2011
#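 Inhibition of the VDR/SRC2-3 peptide interaction is quantified by fluorescence polarization. Compounds (23 nl, pintool) incubate with the reagents for 2 hours at ambient room temperature.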
# TrxR1 inh: qHTS Assay for Inhibitors of Mammalian Selenoprotein Thioredoxin Reductase 1 (TrxR1): qHTS. Thioredoxin reductase 1, cytoplasmic (Rattus norvegicus), O89049. recombinant rTrxR1, NADPH fluorescence consumption, selenite substrate. Potency, µM (series often up to 114 µM), actives largely listed as inhibitors. 390,000 tested, 1% active; note: nearly all actives have a fitted effect of over 65% in size
#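 Rat TrxR1 (90 nM in the dispensed reagent) was pre-reduced with 400 uM NADPH for 5 min at room temperature, then incubated with compound for 15 min. After 400 uM selenite was added, NADPH fluorescence (Ex 340/Em 450 nm) was followed for 8 min.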
# Sfp inh: qHTS Assay for Inhibitors of Bacillus subtilis Sfp phosphopantetheinyl transferase (PPTase); 4'-phosphopantetheinyl transferase ffp (Bacillus subtilis), Q9F4F7; Biochemical Sfp PPTase activity, qHTS; Potency, µM, hits mostly inhibitors; 310,000 tested, 3.5% active; AID 1490, 2009;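 note: the enzyme is Sfp with the accession as filed and its product quenches rhodamine fluorescence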
#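 After 15 min at room temperature with compound, 15 nM Sfp received 5 uM rhodamine-CoA plus 12.5 uM BHQ-2-ybbR (50 mM Hepes pH 7.6, 10 mM MgCl2). Rate came from the fluorescence difference over 30 min, ex 525/em 598 nm.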
# GLS inh: qHTS for Inhibitors of Glutaminase (GLS) | Glutaminase kidney isoform, mitochondrial (Homo sapiens), O94925 | GLS enzymatic activity, qHTS titration | Potency, µM (series often up to 45.5 µM), hits mostly inhibitors | 410,000 tested, 0.21% active | AID 624170, 2012
#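 hKGA in 45 mM KH2PO4 (pH 8.2), 0.02% Tween-20 with compound, then 1mM L-Glutamine (stock as added) plus glutamate oxidase/HRP/Amplex red coupling mix. Fluorescence read initially and after 30 min at RT; signal change reflects glutamate formation.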
# Hits are given with their value; i = inactive; ? = inconclusive; nt = not tested or not shown; ! = not active in a repeat; [ ] = remark or other dose. A selection: hits, their analogues and other compounds. The true share with any hit is near 3.8%. Calls come from the whole dose curve; as a rule, active = well fitted curve in the direction sought with a large enough effect; inconclusive = small, poorly fitted or top-dose-only effect, or another doubt; inactive = no such curve, though single readings can be large; an effect the other way counts as inactive or inconclusive.
SMILES,TrxR1 substrate,GCN5L2 inh,VDR inh,TrxR1 inh,Sfp inh,GLS inh
CC(=O)c1ccc(NC(=O)/C=C/c2ccc(C)o2)cc1,i,i,i,22µM,nt,i
CCC#CCOCC(=O)Nc1ccccc1,nt,nt,nt,nt,i,nt
Cc1csc2c(N3CCN(C(=S)Nc4ccc(F)cc4F)CC3)ncnc12,i,i,i,i,i,i
O=C(Nc1cccc(C(F)(F)F)c1)c1cccnc1N1CCOCC1,i,i,i,i,i,i
O=C(NC(=S)Nc1ccc2ncccc2c1)c1ccccc1,i,i,i,?,50µM,i
CCN1CCN(C(=O)N[C@H](C(=O)N[C@@H]2C(=O)N3[C@@H](C(=O)O)C(C)(C)S[C@@H]23)c2ccccc2)C(=O)C1=O,nt,nt,nt,nt,nt,25.1µM
Cc1sc2ncnc(Sc3ccccc3C(=O)Nc3ccc(Br)cc3)c2c1C,i,i,?,i,50.1µM,i
N#C/C(=C\c1ccccc1)C(=O)N(c1ccccn1)C1CCCCC1,i,i,25µM,?,i,i
COc1ccc(C2C(C#N)=C(N)N(c3cccnc3)C3=C2C(=O)CC(C)(C)C3)cc1OC (stereo not drawn),i,i,i,17.8µM,i,i
O=C(c1ccco1)N1CCN(C(c2ccccc2Cl)c2nnnn2Cc2ccco2)CC1 (stereo not drawn),i,i,i,?,50.1µM,i
Cc1c2ccccc2cc[n+]1C,i,nt,nt,i,nt,nt
COC(=O)c1ccc(C(=O)N2CCCC(CNC(=O)c3ccc(F)cc3)C2)cc1 (stereo not drawn),i,i,i,i,i,i
S=C(Nc1ccccc1)N1CCN(C/C=C/c2ccccc2)CC1,i,?,i,i,i,i
CC1=[N+](C)c2ccc3ccccc3c2C1(C)C,i,i,44.7µM,?,?,i
C=CCNC(=S)/C(=C(\[O-])c1ccc(Cl)cc1)[n+]1ccccc1,i,i,i,i,8.9µM,i
CCOC(=O)c1c(-c2ccc(Cl)cc2)csc1NC(=O)CNCc1ccco1,i,i,i,i,50.1µM,i
CCN1CCN(C(=S)Nc2ccc(Cl)cc2)CC1,i,i,i,i,i,i
CCOC(=O)CCc1ccc(NC(=O)/C=C/c2ccc([N+](=O)[O-])o2)cc1,i[11.4 µM],nt,i,?,nt,i
O=C(/C=C/c1ccccc1O)c1ccc(Cl)cc1,i,i,35.5µM,?,i,i
O=C1C2C(C(=O)N1/N=C/c1ccc(N3CCCCC3)o1)C1C=CC2C12CC2 (stereo not drawn),i,i,89µM,25µM,1µM,i
CC(C)(C)OC(=O)C1=NOC2(C=CC(=O)C=C2)C1,nt,nt,28µM,nt,i,nt
O=C(c1ccco1)N1CCN(C(c2ccccc2Cl)c2nnnn2Cc2cccs2)CC1 (stereo not drawn),i,i,i,?,i,i
NS(=O)(=O)c1ccc(-c2ccc(/C=C3\SC(=S)N(C4CCS(=O)(=O)C4)C3=O)o2)cc1 (stereo not drawn),i,i,?,i,?,i
COc1ccc(CCN2C(=S)NC3CC2(C)Oc2ccc([N+](=O)[O-])cc23)cc1OC (stereo not drawn),i,i,i,i,i,10µM
Oc1ccc(/C=N/N2CCOCC2)c(O)c1O,i,i,?,i,10µM,i
SMILES,TrxR1 substrate,GCN5L2 inh,VDR inh,TrxR1 inh,Sfp inh,GLS inh
Cc1ccc(C2(CC(=O)O)CCOC(C)(C)C2)cc1 (stereo not drawn),i,i,i,i,i,i
Fc1ccc(C2=CC(c3ccc(Br)o3)n3ncnc3N2)cc1 (stereo not drawn),i,?,?,7.9µM,i,i
CCOCC(=O)Nc1ccc(-c2cn3cccnc3n2)cc1,i,35µM,i,i,i,i
CCCSc1ccccc1C(=O)N1CCN(C(=O)c2ccco2)CC1,i,i,i,i,i,i
CCOC(=O)C(C)/C(C)=N\Nc1ccc([N+](=O)[O-])cc1[N+](=O)[O-] (stereo not drawn),i,i,i,i,i,i
O=C(O)c1ccc(C[n+]2c(-c3ccccc3)csc2Nc2ccccc2)cc1,i,i,i,i,i,i
C=CSc1sc(Cl)c(N(CC)CC)c1[N+](=O)[O-],i,i,i,i,12.6µM,i
